Results published in PubChem BioAssay AID1159580 (chemical genetic matrix, 2015).
Hit rate of the full screen: of about 5,500 compounds, about 2,000 (36%) were called active. Another 18% or so got no clear call; they are omitted. The list shows a part of the results. Values without a mark were called inactive. No stated cut-off is given here; in the data, active means normalized growth mostly below about 0.91 (no sharp cut-off); inconclusive means no clear call, values can overlap the other calls; inactive means mostly above about 0.92.

Experiment: chemical genetic growth profiling, strain panel (AID 1159580);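 further: tested at 20 µM; growth read once vehicle control cultures reached saturation at 30 °C; 1 = growth at the plate median or of vehicle wells; lower values mean less growth of the strain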
Conditions: S. cerevisiae deletion strains, growth OD
[1] = locus YAL040C, strain CLN3, active compounds read low
[2] = locus YCL061C, strain MRC1 (second series), active compounds read low
[3] = locus YDR363W, strain ESC2, active compounds read low
[4] = locus YER002W, strain NOP16, active compounds read low
[5] = locus YGR078C, strain PAC10, active compounds read low
[6] = locus YMR307W, strain GAS1, active compounds read low
[7] = locus YNL128W, strain TEP1, active compounds read low
[8] = locus YNL153C, strain GIM3, active compounds read low
[9] = locus YNL175C, strain NOP13, active compounds read low
[10] = locus YNL197C, strain WHI3, active compounds read low
[11] = locus YNL224C, strain SQS1, active compounds read low
[12] = locus YOR083W, strain WHI5 (second series), active compounds read low
[13] = locus YPL241C, strain CIN2, active compounds read low

C[C@@H]1C(=O)NC2=Nc3cccc(Cl)c3CN21
normalized growth (locus YAL013W, strain DEP1, active compounds read low): 0.983 | normalized growth [1]: 1 | normalized growth [2]: 1 | normalized growth (locus YDR150W, strain NUM1, active compounds read low): 1.01 | normalized growth [3]: 1 | normalized growth [4]: 1 | normalized growth [5]: 1 | normalized growth (locus YGR229C, strain SMI1, active compounds read low): 1 | normalized growth [6]: 1 | normalized growth [7]: 1.01 | normalized growth [8]: 0.982 | normalized growth [9]: 0.992 | normalized growth [10]: 1 | normalized growth [11]: 1 | normalized growth (locus YNL322C, strain KRE1, active compounds read low): 0.997 | normalized growth [12]: 1.01 | normalized growth (locus YPL055C, strain LGE1, active compounds read low): 1.02 | normalized growth [13]: 1

O=C1CN2Cc3c(ccc(Cl)c3Cl)N=C2N1
normalized growth (locus YAL021C, strain ccr4, active compounds read low): 0.988 | normalized growth (locus YAL026C, strain drs2, active compounds read low): 0.976 | normalized growth (locus YAL030W, strain snc1, active compounds read low): 0.987 | normalized growth (locus YBL061C, strain skt5, active compounds read low): 1 | normalized growth (locus YBR009C, strain hhf1, active compounds read low): 0.966 | normalized growth (locus YBR023C, strain chs3, active compounds read low): 0.983 | normalized growth (locus YBR171W, strain sec66, active compounds read low): 0.967 | normalized growth (locus YBR231C, strain swc5, active compounds read low): 0.982 | normalized growth (locus YBR279W, strain paf1, active compounds read low): 0.978 | normalized growth (locus YCL011C, strain gbp2, active compounds read low): 0.975 | normalized growth (locus YCL016C, strain dcc1, active compounds read low): 0.978 | normalized growth (locus YCL061C, strain MRC1, active compounds read low): 0.984 | normalized growth (locus YCL069W, strain vba3, active compounds read low): 0.986 | normalized growth (locus YCR088W, strain abp1, active compounds read low): 1.03 | normalized growth (locus YDL005C, strain med2, active compounds read low): 0.96 | normalized growth (locus YDL040C, strain nat1, active compounds read low): 0.986 | normalized growth (locus YDR001C, strain nth1, active compounds read low): 1.05 | normalized growth (locus YDR069C, strain doa4, active compounds read low): 0.972 | normalized growth (locus YDR137W, strain rgp1, active compounds read low): 0.962 | normalized growth (locus YDR159W, strain sac3, active compounds read low): 0.965 | normalized growth (locus YDR195W, strain ref2): 0.961 | normalized growth (locus YDR297W, strain sur2, active compounds read low): 0.97 | normalized growth (locus YDR334W, strain swr1, active compounds read low): 0.99 | normalized growth (locus YDR335W, strain msn5, active compounds read low): 1.01 | normalized growth (locus YDR392W, strain spt3, active compounds read low): 0.952 | normalized growth (locus YEL003W, strain gim4, active compounds read low): 0.98 | normalized growth (locus YEL037C, strain rad23, active compounds read low): 1.09 [resistant] (active) | normalized growth (locus YEL061C, strain CIN8 (second series), active compounds read low): 1.04 | normalized growth (locus YER015W, strain faa2, active compounds read low): 1.03 | normalized growth (locus YER016W, strain bim1, active compounds read low): 0.979 | normalized growth (locus YER111C, strain swi4, active compounds read low): 1.1 [resistant] (active) | normalized growth (locus YER155C, strain BEM2 (second series), active compounds read low): 1.02 | normalized growth (locus YFR010W, strain ubp6, active compounds read low): 1.02 | normalized growth (locus YGL167C, strain pmr1, active compounds read low): 0.968 | normalized growth (locus YGL173C, strain kem1, active compounds read low): 0.972 | normalized growth (locus YGL227W, strain vid30, active compounds read low): 0.969 | normalized growth (locus YGL240W, strain doc1, active compounds read low): 0.97 | normalized growth (locus YGL253W, strain hxk2, active compounds read low): 0.987 | normalized growth (locus YHR013C, strain ard1, active compounds read low): 0.956 | normalized growth (locus YHR027C, strain rpn1, active compounds read low): 0.996 | normalized growth (locus YHR030C, strain SLT2, active compounds read low): 0.984 | normalized growth (locus YHR079C, strain IRE1, active compounds read low): 0.996 | normalized growth (locus YHR142W, strain chs7, active compounds read low): 1.04 | normalized growth (locus YJL092W, strain hpr5, active compounds read low): 0.983 | normalized growth (locus YJL095W, strain BCK1 (second series), active compounds read low): 0.982 | normalized growth (locus YJL095W, strain BCK1, active compounds read low): 0.973 | normalized growth (locus YJL115W, strain asf1, active compounds read low): 1.08 | normalized growth (locus YJL129C, strain trk1, active compounds read low): 0.978 | normalized growth (locus YJL154C, strain vps35, active compounds read low): 0.976 | normalized growth (locus YJL164C, strain tpk1, active compounds read low): 0.999 | normalized growth (locus YJL166W, strain qcr8, active compounds read low): 0.993 | normalized growth (locus YJL187C, strain SWE1, active compounds read low): 0.977 | normalized growth (locus YJR066W, strain TOR1, active compounds read low): 0.929 | normalized growth (locus YKL160W, strain elf1, active compounds read low): 0.996 | normalized growth (locus YKR026C, strain gcn3, active compounds read low): 0.97 | normalized growth (locus YKR091W, strain srl3, active compounds read low): 0.987 | normalized growth (locus YLL001W, strain dnm1, active compounds read low): 0.956 | normalized growth (locus YLL026W, active compounds read low): 0.975 | normalized growth (locus YLL041C, strain sdh2, active compounds read low): 0.975 | normalized growth (locus YLR027C, strain aat2, active compounds read low): 0.991 | normalized growth (locus YLR113W, strain HOG1, active compounds read low): 1.01 | normalized growth (locus YLR221C, strain rsa3, active compounds read low): 1 | normalized growth (locus YLR258W, strain gsy2, active compounds read low): 0.979 | normalized growth (locus YLR262C, strain YPT6 (second series), active compounds read low): 0.985 | normalized growth (locus YLR320W, strain mms22, active compounds read low): 1.01 | normalized growth (locus YLR342W, strain FKS1, active compounds read low): 1.11 [resistant] (active) | normalized growth (locus YLR357W, strain rsc2, active compounds read low): 0.925 | normalized growth (locus YLR370C, strain arc18, active compounds read low): 0.97 | normalized growth (locus YLR384C, strain iki3, active compounds read low): 1.02 | normalized growth (locus YML120C, strain ndi1, active compounds read low): 0.996 | normalized growth (locus YMR058W, strain fet3, active compounds read low): 0.978 | normalized growth (locus YMR125W, strain sto1, active compounds read low): 0.92 | normalized growth (locus YMR129W, active compounds read low): 0.964 | normalized growth (locus YMR205C, strain PFK2, active compounds read low): 0.949 | normalized growth (locus YMR231W, strain pep5, active compounds read low): 0.968 | normalized growth (locus YNL071W, strain lat1, active compounds read low): 0.985 | normalized growth (locus YNL183C, strain NPR1, active compounds read low): 0.941 | normalized growth (locus YNL209W, strain ssb2, active compounds read low): 0.987 | normalized growth (locus YNL248C, strain rpa49, active compounds read low): 0.997 | normalized growth (locus YNL322C, strain KRE1 (second series), active compounds read low): 0.985 | normalized growth (locus YNR049C, strain mso1, active compounds read low): 1.02 | normalized growth (locus YOR001W, strain rrp6, active compounds read low): 0.996 | normalized growth (locus YOR070C, strain gyp1, active compounds read low): 1.03 | normalized growth (locus YOR080W, strain dia2, active compounds read low): 0.963 | normalized growth (locus YOR083W, strain WHI5, active compounds read low): 0.999 | normalized growth (locus YOR106W, strain vam3, active compounds read low): 0.991 | normalized growth (locus YOR231W, strain MKK1, active compounds read low): 0.989 | normalized growth (locus YOR265W, strain rbl2, active compounds read low): 0.988 | normalized growth (locus YOR270C, strain vph1, active compounds read low): 0.957 | normalized growth (locus YOR290C, strain snf2, active compounds read low): 0.957 | normalized growth (locus YPL051W, strain arl3, active compounds read low): 1 | normalized growth (locus YPL078C, strain atp4, active compounds read low): 0.995 | normalized growth (locus YPL106C, strain sse1, active compounds read low): 0.958 | normalized growth (locus YPL240C, strain hsp82, active compounds read low): 0.97 | normalized growth (locus YPL256C, strain CLN2, active compounds read low): 1.01

CN1CC(O)C(O)C(O)C1CO (stereo unspecified)
normalized growth [1]: 1 | normalized growth [2]: 1 | normalized growth [3]: 0.997 | normalized growth [4]: 1.01 | normalized growth [5]: 1.01 | normalized growth [6]: 0.998 | normalized growth [7]: 0.975 | normalized growth [8]: 1.01 | normalized growth [9]: 0.992 | normalized growth [10]: 1 | normalized growth [11]: 0.992 | normalized growth [12]: 1 | normalized growth [13]: 1.01
